Experimental data published in the supplement of paper PMC10849652.
About 7,900 targets were measured; listed, in parts, are those with a hit and a random draw of the rest. About 0.6% of all pairs of compound and target were hits. Values without a mark were called inactive.

Tests used:
Assay in all cases: log2 fold change, soluble protein after heating vs DMSO (PISA); higher = thermal stabilisation; K562 cells, 10 uM, 30 min; active = over 0.2 and 3.5 SD of the protein, either way, in both replicates (recomputed)
[1] = compound: C1=CC=C(C=C1)[C@H](COC2=CC3=C(C=C2)NC(=O)N3)NC(=O)C4=CC=CN(C4=O)CC5=CC(=C(C=C5)F)F
Summary of the method: (§1)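 K562 cells at 2×10^6 cells/mL were treated for 30 min with 10 μM compound, and aliquots were heated for 3 min over 48°C-58°C before pooling. Extraction used PBS with 0.5% NP-40 at 4°C, and soluble protein was the supernatant after 21,000xg for 90 min, measured by TMTpro 16plex LC-MS/MS with channel sums equalised. Thermal stability values, relative to control samples and from duplicates, are log2 fold changes.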

[2] = compound: CC1=C(SC2=C1C(=N[C@H](C3=NN=C(N32)C)CC(=O)N)C4=CC=C(C=C4)Cl)C
Summary of the method: as §1

[3] = compound: CC1=C2C(=CC=C1)N=C(N(C2=O)C3=CC=CC=C3C)CN4C=NC5=C(N=CN=C54)N
Summary of the method: as §1

[4] = compound: Cc1sc2c(c1C)C(c1ccc(Cl)cc1)=N[C@@H](CC(=O)OC(C)(C)C)c1nnc(C)n1-2
Summary of the method: as §1

[5] = compound: c1ccc([C@@H]2C[C@H]2NC2CCNCC2)cc1
Summary of the method: as §1

Sequence of UniProt Q7Z7G8 (Q7Z7G8 whole entry, looked up): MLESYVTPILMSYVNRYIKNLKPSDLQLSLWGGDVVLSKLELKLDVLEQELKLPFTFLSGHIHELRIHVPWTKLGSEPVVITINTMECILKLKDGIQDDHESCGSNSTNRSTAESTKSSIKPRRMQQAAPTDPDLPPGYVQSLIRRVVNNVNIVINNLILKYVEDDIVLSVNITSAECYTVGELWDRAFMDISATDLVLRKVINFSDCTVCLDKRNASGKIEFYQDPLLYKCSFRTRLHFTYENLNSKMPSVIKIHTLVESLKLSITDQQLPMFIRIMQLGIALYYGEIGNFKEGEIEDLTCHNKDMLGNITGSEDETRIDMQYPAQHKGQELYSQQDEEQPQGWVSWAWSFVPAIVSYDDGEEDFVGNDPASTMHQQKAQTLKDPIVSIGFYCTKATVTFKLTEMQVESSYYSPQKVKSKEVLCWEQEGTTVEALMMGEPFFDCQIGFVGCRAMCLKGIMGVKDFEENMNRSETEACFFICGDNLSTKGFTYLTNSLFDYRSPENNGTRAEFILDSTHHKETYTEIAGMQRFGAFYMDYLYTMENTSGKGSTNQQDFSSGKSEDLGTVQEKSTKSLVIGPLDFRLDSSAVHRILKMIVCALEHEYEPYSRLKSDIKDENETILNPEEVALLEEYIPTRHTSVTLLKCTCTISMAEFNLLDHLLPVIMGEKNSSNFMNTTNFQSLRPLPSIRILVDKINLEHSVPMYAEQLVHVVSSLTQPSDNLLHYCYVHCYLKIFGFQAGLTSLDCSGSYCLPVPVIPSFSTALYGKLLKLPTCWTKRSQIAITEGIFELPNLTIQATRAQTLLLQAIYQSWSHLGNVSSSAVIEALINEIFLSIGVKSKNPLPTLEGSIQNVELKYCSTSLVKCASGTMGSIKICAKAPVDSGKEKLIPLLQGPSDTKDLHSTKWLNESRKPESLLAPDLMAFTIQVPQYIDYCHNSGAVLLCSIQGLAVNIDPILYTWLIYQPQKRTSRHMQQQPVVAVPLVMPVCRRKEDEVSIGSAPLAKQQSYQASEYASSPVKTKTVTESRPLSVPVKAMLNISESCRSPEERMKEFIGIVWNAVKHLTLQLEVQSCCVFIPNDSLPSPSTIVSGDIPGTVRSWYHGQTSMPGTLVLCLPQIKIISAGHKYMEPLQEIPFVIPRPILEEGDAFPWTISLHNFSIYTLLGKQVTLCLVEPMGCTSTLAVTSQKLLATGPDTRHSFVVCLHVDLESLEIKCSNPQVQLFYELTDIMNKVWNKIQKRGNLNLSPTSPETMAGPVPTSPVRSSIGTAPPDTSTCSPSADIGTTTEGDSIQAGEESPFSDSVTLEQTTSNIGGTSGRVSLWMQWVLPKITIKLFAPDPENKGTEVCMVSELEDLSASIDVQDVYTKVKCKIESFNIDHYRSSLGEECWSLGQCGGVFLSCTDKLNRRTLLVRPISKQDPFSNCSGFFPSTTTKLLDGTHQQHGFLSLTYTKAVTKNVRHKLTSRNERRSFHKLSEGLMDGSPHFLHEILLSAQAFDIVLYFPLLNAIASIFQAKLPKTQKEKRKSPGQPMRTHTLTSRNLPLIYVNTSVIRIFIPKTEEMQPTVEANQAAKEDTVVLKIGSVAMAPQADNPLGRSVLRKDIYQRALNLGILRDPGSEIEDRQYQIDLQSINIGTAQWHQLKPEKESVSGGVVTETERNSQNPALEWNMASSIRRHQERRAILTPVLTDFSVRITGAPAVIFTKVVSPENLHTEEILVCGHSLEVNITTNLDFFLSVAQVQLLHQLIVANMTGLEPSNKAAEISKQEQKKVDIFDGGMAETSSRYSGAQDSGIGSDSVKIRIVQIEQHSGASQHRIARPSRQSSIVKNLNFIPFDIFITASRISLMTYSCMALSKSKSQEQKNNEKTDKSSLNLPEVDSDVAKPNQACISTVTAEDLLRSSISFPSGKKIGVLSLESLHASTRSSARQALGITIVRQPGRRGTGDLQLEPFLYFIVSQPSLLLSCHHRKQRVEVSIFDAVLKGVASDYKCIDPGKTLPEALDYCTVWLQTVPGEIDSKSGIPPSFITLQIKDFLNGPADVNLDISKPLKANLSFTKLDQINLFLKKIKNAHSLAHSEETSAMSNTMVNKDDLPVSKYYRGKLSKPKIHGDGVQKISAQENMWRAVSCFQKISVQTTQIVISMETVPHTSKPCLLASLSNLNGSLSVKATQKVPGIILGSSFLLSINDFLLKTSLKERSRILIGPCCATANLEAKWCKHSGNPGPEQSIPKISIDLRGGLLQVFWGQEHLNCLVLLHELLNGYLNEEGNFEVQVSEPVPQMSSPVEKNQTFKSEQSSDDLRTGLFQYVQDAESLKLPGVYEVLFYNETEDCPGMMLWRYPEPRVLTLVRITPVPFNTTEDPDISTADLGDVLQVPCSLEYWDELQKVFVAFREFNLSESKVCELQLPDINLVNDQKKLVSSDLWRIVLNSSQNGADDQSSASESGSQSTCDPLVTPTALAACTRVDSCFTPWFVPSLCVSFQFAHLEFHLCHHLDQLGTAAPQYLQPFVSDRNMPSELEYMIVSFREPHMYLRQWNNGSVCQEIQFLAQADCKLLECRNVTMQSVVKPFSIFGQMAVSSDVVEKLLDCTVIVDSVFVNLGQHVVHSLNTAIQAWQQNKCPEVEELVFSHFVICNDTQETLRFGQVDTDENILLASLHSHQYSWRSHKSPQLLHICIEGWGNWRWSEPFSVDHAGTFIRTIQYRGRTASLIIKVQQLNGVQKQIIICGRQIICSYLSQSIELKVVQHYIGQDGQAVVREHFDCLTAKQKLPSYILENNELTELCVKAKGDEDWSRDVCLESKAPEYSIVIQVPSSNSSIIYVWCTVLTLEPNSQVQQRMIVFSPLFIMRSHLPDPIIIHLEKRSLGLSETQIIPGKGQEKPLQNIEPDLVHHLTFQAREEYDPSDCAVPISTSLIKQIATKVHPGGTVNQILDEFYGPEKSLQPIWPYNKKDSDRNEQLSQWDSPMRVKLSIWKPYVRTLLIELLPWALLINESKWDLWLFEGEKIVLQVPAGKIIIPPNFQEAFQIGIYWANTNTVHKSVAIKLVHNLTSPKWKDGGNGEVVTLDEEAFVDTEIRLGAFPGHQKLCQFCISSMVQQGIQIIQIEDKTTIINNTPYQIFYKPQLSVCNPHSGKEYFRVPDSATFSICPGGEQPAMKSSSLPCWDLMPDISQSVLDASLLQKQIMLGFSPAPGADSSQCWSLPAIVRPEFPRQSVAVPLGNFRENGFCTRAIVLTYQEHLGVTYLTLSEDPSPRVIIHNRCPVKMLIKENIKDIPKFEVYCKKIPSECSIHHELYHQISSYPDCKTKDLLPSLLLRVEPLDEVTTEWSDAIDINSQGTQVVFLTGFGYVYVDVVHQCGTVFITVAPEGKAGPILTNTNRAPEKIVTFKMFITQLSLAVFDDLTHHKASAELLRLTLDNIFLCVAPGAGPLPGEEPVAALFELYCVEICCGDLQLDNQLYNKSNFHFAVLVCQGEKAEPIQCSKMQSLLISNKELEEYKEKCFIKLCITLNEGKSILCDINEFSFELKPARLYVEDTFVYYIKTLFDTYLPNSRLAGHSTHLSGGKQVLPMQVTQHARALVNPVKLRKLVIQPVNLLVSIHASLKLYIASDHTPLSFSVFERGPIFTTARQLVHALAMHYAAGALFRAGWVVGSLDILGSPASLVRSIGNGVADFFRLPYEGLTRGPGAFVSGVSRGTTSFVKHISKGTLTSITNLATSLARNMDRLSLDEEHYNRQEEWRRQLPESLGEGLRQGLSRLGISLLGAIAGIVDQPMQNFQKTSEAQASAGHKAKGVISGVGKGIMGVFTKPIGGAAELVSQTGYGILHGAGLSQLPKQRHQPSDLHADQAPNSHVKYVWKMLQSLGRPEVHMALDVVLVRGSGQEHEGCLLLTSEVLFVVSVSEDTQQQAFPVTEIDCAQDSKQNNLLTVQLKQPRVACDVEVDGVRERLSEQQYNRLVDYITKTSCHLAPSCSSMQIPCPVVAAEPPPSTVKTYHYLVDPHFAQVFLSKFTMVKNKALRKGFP
Sequence of UniProt O14787 (O14787 whole entry, looked up): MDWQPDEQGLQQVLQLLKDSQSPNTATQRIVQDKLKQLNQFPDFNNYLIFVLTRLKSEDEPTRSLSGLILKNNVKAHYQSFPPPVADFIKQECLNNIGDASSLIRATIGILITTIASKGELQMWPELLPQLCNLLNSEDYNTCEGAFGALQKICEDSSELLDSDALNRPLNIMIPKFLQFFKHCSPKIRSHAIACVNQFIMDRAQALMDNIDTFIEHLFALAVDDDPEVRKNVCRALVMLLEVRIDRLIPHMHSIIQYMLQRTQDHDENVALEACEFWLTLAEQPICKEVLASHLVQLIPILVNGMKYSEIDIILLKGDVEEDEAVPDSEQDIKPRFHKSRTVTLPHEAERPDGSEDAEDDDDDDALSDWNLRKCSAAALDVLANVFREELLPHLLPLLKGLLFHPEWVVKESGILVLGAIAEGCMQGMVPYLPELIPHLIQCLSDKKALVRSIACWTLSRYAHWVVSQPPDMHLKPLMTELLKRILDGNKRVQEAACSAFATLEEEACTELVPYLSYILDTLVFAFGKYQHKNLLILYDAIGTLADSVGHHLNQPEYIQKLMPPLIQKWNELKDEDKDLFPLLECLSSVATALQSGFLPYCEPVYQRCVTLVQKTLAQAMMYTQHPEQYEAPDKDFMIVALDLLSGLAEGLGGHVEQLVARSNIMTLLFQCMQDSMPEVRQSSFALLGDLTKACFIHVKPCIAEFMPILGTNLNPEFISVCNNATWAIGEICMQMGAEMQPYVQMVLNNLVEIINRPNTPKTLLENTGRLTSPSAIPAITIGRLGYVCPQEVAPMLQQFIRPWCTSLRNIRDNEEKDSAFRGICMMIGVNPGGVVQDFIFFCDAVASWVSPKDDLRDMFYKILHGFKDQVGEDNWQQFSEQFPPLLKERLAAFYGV
Sequence of UniProt Q16763 (Q16763 whole entry, looked up): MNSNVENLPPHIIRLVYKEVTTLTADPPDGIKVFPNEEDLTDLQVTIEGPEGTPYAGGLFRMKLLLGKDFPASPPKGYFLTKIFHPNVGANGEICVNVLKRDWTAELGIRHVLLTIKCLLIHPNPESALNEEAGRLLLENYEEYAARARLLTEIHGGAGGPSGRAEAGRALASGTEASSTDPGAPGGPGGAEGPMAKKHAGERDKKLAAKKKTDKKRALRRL

Row | Target | log2 fold change [1] | log2 fold change [2] | log2 fold change [3] | log2 fold change [4] | log2 fold change [5]
1 | VARS2, A0A0G2JL52 | -0.006 | 0.006 | 0.044 | -0.004 | -0.015
2 | UTP3 (UniProt Q9NQZ2) | 0.049 | -0.312 | -0.041 | 0.042 | -0.007
3 | USO1 isoform 2 (UniProt O60763) | -0.007 | 0.012 | 0.028 | 0.012 | 0.048
4 | UQCR10 (UniProt Q9UDW1) | -0.032 | 0.036 | 0.142 | -0.131 | -0.009
5 | TMEM128 (UniProt Q5BJH2) | -0.038 | -0.001 | 0.185 | -0.1 | 0
6 | USP48 isoform 8 (UniProt Q86UV5) | -0.073 | 0.106 | 0.191 | -0.012 | 0.119
7 | WARS2 (UniProt Q9UGM6) | -0.025 | -0.009 | 0.104 | -0.002 | 0.06
8 | VPS13B (UniProt Q7Z7G8) | 0 | -0.008 | 0.068 | -0.057 | 0.031
9 | VPS8 (UniProt Q8N3P4) | -0.08 | 0.106 | 0.042 | -0.034 | 0.017
10 | UBE2Q1 (UniProt Q7Z7E8) | -0.041 | 0.061 | 0.053 | -0.001 | 0.062
11 | UGGT1 (UniProt Q9NYU2) | 0.032 | 0.027 | -0.003 | -0.007 | -0.021
12 | VRK2 (UniProt Q86Y07) | 0.001 | 0.004 | 0.011 | 0.005 | -0.083
13 | VPS18 (UniProt Q9P253) | 0.014 | -0.052 | -0.03 | -0.03 | 0.004
14 | WRB (UniProt O00258) | 0.002 | -0.007 | -0.015 | 0.005 | 0.01
15 | UHRF1BP1L (UniProt A0JNW5) | 0.024 | 0.099 | 0.05 | -0.027 | -0.018
16 | UBA6 | -0.018 | 0 | 0.06 | 0.001 | -0.002
17 | TMEM106B (UniProt Q9NUM4) | 0.039 | -0.022 | -0.008 | -0.097 | 0.034
18 | UBE2E3 (UniProt Q969T4) | -0.076 | 0.119 | 0.115 | -0.088 | -0.023
19 | TRIM23 (UniProt P36406) | 0.023 | 0.122 | 0.049 | -0.096 | -0.05
20 | TNPO2 (UniProt O14787) | -0.067 | 0.03 | 0.158 | -0.051 | -0.005
21 | TRAPPC6B (UniProt Q86SZ2) | -0.007 | 0.061 | 0.048 | -0.033 | -0.013
22 | TSPAN13 (UniProt O95857) | -0.195 | 0.023 | 0.639 (active) | 0.076 | 0.018
23 | TXNL1 (UniProt O43396) | 0.005 | 0.051 | 0.056 | -0.01 | 0.015
24 | TRMT61A (UniProt Q96FX7) | 0.157 | -0.033 | -0.051 | 0.141 | -0.049
25 | TOE1 (UniProt Q96GM8) | 0.049 | -0.036 | -0.095 | 0.065 | 0.014
26 | TRABD (UniProt Q9H4I3) | 0.005 | -0.034 | -0.054 | 0.027 | -0.054
27 | UFL1 (UniProt O94874) | -0.072 | 0.012 | 0.039 | 0.001 | -0.066

Row | Target | log2 fold change [1] | log2 fold change [2] | log2 fold change [3] | log2 fold change [4] | log2 fold change [5]
28 | VPS28 (UniProt Q9UK41) | -0.075 | 0.023 | 0.064 | 0.011 | -0.01
29 | UBE2S (UniProt Q16763) | 0.002 | 0.053 | 0.106 | 0 | 0.013
30 | XPNPEP3 (UniProt Q9NQH7) | -0.004 | 0.018 | 0.07 | -0.009 | 0.006
31 | TTI1 (UniProt O43156) | -0.034 | 0.136 | 0.022 | -0.025 | -0.085
32 | VRK1 (UniProt Q99986) | -0.13 | 0.02 | 0.178 | -0.019 | -0.136
33 | USP9X (UniProt Q93008) | -0.049 | 0.028 | 0.057 | 0.012 | -0.007
34 | TRIM4 (UniProt Q9C037) | -0.049 | -0.014 | 0.254 | -0.04 | -0.038
35 | UPF3B (UniProt Q9BZI7) | 0.259 | -0.211 | -0.161 | 0.363 | -0.001
36 | WDR47 (UniProt O94967) | 0.019 | 0.004 | -0.042 | -0.031 | 0.078
37 | VTA1 (UniProt Q9NP79) | 0.007 | 0.062 | 0.104 | -0.075 | -0.025
38 | WDR46 (UniProt O15213) | 0.058 | -0.35 | -0.302 | 0.246 | -0.005
39 | WDR61 (UniProt Q9GZS3) | -0.035 | 0.04 | 0.077 | 0.032 | 0.012
40 | UFM1 isoform 2 (UniProt P61960) | -0.032 | -0.009 | 0.066 | -0.069 | -0.048
41 | TRIP10 isoform 2 (UniProt Q15642) | -0.039 | 0.085 | 0.222 | 0.03 | -0.026
42 | WEE1 (UniProt P30291) | 0.116 | -0.031 | -0.059 | 0.132 | 0.11
43 | UBC (UniProt P0CG48) | 0.023 | 0.087 | 0.058 | -0.019 | -0.061
44 | UBAP1 isoform 4 (UniProt Q9NZ09) | 0.021 | 0.005 | 0.129 | -0.171 | -0.072
45 | UCHL5 isoform 3 (UniProt Q9Y5K5) | 0.021 | 0.232 | -0.123 | 0.069 | 0.167
46 | WASHC3 (UniProt Q9Y3C0) | 0.015 | -0.022 | 0.045 | -0.001 | 0.028
47 | UBXN8 (UniProt O00124) | 0.3 | -0.074 | 0.192 | 0.099 | -0.055
48 | USP34 (UniProt Q70CQ2) | -0.083 | 0.081 | 0.142 | -0.003 | 0.034
49 | USP7 (UniProt Q93009) | -0.165 | 0.026 | 0.09 | -0.01 | -0.062
50 | WASHC2A (UniProt Q641Q2) | -0.006 | -0.041 | -0.017 | 0.069 | 0.033
51 | TRAPPC3 (UniProt O43617) | -0.025 | 0.03 | 0.036 | -0.024 | 0.007
52 | VPS53 isoform 4 (UniProt Q5VIR6) | -0.009 | 0.02 | 0.049 | -0.006 | -0.007
53 | TTI2 (UniProt Q6NXR4) | 0.07 | 0.027 | 0.031 | 0.028 | 0.041
